KDM5B inh: inhibitors of human KDM5B histone demethylase. Q9UGL1. KDM5B demethylase, FDH-coupled NADH fluorescence (FDH is formaldehyde dehydrogenase). Potency, µM (doses to about 57.7 µM), actives largely listed as inhibitors. 220,000 tested, 2.6% active; also: potency is read from the fitted curve at half-maximal effect; 0% is about no effect; nearly all actives have a fitted effect of over 70% in size
Target sequence (Q9UGL1 whole entry, looked up): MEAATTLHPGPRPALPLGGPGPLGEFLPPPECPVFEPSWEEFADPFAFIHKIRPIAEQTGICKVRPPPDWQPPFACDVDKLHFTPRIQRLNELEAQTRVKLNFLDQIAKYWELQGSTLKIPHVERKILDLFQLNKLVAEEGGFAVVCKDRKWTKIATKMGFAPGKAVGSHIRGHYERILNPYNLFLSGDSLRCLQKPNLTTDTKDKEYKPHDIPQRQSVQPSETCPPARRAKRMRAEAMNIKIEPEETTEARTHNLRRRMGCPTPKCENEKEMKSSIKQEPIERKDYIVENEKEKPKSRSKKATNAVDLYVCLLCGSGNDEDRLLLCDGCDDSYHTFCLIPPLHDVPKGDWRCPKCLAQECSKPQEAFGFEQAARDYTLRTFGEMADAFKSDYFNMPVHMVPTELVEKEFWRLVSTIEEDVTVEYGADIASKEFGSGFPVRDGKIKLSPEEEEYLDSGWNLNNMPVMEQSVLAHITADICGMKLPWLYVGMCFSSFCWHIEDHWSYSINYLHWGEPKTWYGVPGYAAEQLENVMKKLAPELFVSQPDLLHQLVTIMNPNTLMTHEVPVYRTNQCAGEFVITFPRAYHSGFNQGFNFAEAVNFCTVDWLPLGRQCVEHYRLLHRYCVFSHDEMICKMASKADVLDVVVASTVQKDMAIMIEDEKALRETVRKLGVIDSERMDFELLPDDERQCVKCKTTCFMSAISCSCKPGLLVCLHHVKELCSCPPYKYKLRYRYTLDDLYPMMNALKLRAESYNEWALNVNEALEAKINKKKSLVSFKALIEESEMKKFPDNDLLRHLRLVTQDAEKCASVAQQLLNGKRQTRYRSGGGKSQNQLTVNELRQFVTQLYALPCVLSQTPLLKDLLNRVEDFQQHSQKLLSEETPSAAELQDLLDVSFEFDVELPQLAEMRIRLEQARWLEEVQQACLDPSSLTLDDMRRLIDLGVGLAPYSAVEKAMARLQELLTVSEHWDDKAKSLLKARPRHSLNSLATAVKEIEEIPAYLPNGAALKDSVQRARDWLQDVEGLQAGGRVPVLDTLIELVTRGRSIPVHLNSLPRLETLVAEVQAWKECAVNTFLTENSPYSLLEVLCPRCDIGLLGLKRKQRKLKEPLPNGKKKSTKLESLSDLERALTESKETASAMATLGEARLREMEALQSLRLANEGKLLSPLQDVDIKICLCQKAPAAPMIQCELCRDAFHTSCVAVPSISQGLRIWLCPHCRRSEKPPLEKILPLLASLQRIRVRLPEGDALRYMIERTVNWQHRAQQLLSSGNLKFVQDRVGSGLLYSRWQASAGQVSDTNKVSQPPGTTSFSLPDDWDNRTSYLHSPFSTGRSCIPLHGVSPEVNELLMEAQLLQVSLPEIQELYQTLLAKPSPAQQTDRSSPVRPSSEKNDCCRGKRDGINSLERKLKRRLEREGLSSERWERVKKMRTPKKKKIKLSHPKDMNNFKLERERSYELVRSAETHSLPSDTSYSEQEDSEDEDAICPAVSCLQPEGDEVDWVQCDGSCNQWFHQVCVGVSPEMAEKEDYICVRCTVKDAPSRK
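Compound dilutions met 200 nM (final) KDM5BΔAP for 10 min at room temperature before substrate addition. The substrate mix held 12.5 µM H3K4me3 with cofactors 25 µM α-ketoglutarate and 50 µM Fe²⁺. NADH signal gain over 30 min defined activity.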
IP6K1 inhibitor: blocks human inositol hexakisphosphate kinase 1 | Q92551 | IP6K1 kinase, ADP-Glo luminescence, 2 h; active compounds read low | activity change, % (series mostly up to about 58 µM) | 140,000 tested, 0.81% active | AID 1645851; in the data active = activity change below about -25%; also: % is scaled to controls: 0 for no effect and ±100 for the full control effect
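ADP-Glo luminescence measures ADP made by human IP6K1 during a 2 h RT reaction with ATP/IP6 (mix at 1.3 mM/130 uM); top library doses 57.5 and 19.1 uM final.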
IP6K1 inh cnf: human IP6K1 inhibition, confirmatory; recombinant IP6K1 kinase, ADP-Glo luminescence, 2 h; Potency, µM (titrated, usually from 49 µM), for inactives: at the highest dose activity change, negative = inhibition, hits mostly inhibitors; 1,200 tested, 13% active; shares compounds with IP6K1 inhibitor; also: potency is read from the fitted curve at half-maximal effect; % is scaled to controls: 0 for no effect and ±100 for the full control effect; nearly all actives have a fitted effect of over 65% in size
Active calls of the source: *; i = inactive; ? = inconclusive; · = no result shown; ! = repeats disagree; [ ] = another dose, or the depositor's remark. Most compounds without a hit are left out; they make up all but 2.8% or so of the library. Unless noted, calls follow the shape of the dose curve; as a rule, active = well fitted inhibition curve with a large enough effect; inconclusive = small, poorly fitted or top-dose-only effect; inactive = no such curve, though single readings can be large or run the other way.

SMILES	KDM5B inh	IP6K1 inhibitor	IP6K1 inh cnf
CCOc1ccc(NC(=O)c2ccc(-c3nnc4ccc(NC(=O)C5CC5)cn34)cc2)cc1	?	-5	·
O=C(Cn1ccn2nc(-c3ccccc3)c(CO)c2c1=O)Nc1ccccc1Cl	i	3	·
CC(C)(C)OC(=O)N1CCC(c2c(C(=O)NCCc3ccccc3)cnn2-c2ccc(F)cc2)CC1	i	-26*	20%
COc1cc(-c2cccs2)cc2c1OCCN(C(=O)c1ccncc1C)C2	i	4	·
O=C(NCC1CC1)c1ccc2nnc(Cc3ccco3)n2c1	·	-27*!	?
CCc1cccc(NC(=O)c2ccc(Cn3ccn4nc5c(c4c3=O)CCCC5)cc2)c1	?	5	·
Cc1ccc(C(=O)Nc2noc3ccccc23)cc1	·	-55*	?
O=[N+]([O-])c1cc(Cl)cc2cccnc12	i	·	·
Cc1ccc(-c2cc3c(=O)n(CCNC(=O)c4ccc(Cl)cc4)ccn3n2)c(C)c1	i	1	·
C[C@H](O)[C@H](O)/C=C/c1cccc(O)c1CO	·	5	·
O=C(Nc1cccc(F)c1)Nc1ccnn1C1CCN(C(=O)C2CCC2)CC1	i	-32*	-5%
Cn1nccc1Nc1nccc(-c2ccn([C@H](CO)c3ccc(Cl)c(F)c3)c(=O)c2)n1	·	-36*	8.2µM*
CN1CCN(C2CCN(Cc3ccccn3)C2=O)CC1 (stereo not drawn)	i	33	·
CCCCOc1ccccc1C1CC(=O)Nc2cc(C)c(C)cc21 (stereo not drawn)	i	-28*	-10%
CN1CCN(C(=O)c2cccs2)CC12CCNC(=O)CC2 (stereo not drawn)	i	8	·
O=C(C1CCC1)N1CCN(C2CCN(Cc3cccnc3)C2=O)CC1 (stereo not drawn)	i	13	·
Nc1nc(Nc2cccc(Cl)c2)sc1C(=O)c1ccc(F)cc1	i	-27*	-30%
CC[C@@H]1C(=O)N(C)c2cnc(Nc3ccc(C(=O)NC4CCN(C)CC4)cc3OC)nc2N1C1CCCC1	·	·	18%
COCCNC(=O)c1c(C)nc2cnccn12	·	14	·
CCC(CC)c1nnc(NC(=O)c2cccc(S(=O)(=O)N(C)c3cccc(Cl)c3)c2)s1	i	·	·
O=C(Oc1ccc2ccccc2c1)c1cc2ccccc2oc1=O	i	·	·
COc1ccc(-c2nn(-c3ccccc3)cc2CN2CCC(F)CC2)c(F)c1	?	-12	·
O=C(COc1cccc(Br)c1)OCc1coc(-c2ccccc2)n1	i	·	·
COc1ccc(CNC(=O)C2CN(C3CCCCC3)C(=O)N2)cc1 (stereo not drawn)	·	-7	·
Cc1cnc(CNC(=O)CC2C(=O)NCCN2CCCc2ccccc2)cn1 (stereo not drawn)	?	11	·
SMILES	KDM5B inh	IP6K1 inhibitor	IP6K1 inh cnf
C#CCN(C)CC[C@@H]1CC[C@H](O)[C@@H](C(=O)Nc2ccccc2)O1	i	-7	·
Cc1ccccc1-n1nnnc1SCC(=O)N(Cc1ccco1)C1=CCCCC1	i	·	·
C=C1[C@@H]2CC[C@@H]3[C@@](CCC4C(C(=O)O)(C(=O)O)C[C@@H](O[C@@H]5O[C@H](CO)[C@@H](O)[C@H](O)[C@H]5OC(=O)CC(C)C)C[C@]43C)(C2)[C@H]1O (stereo partly drawn)	·	-2	·
NC(=O)NC1N=C([O][Al])NC1=O (stereo not drawn)	·	-31*	2%
O=C1COCC2(CN1Cc1cccc(OC(F)(F)F)c1)CN(c1nccs1)C2	i	7	·
CCn1nccc1C(=O)N1CCC(Cc2ccc(C(=O)NCCOC)cc2)CC1	i	-5	·
COC(=O)c1c(NC(=O)c2nc3nc(C)cc(C(F)F)n3n2)sc2c1CCCC2	i	·	·
CCOc1ccc(Cn2c(CNS(=O)(=O)c3ccc(Cl)s3)nc3cccnc32)cc1	?	-28*	?
COc1ccc(CC2CCOC3(CCN(S(=O)(=O)c4c(C)nn(C)c4C)CC3)C2)cc1 (stereo not drawn)	·	3	·
O=c1ncn(CC2CC2)c2ccc(-c3ccoc3)nc12	32µM*	-32*	-4%[92.2 µM]
Cc1oc2c(c(C)cc3oc(=O)c(CC(=O)NCCc4ccccc4F)c(C)c32)c1C	i	-27*	-12%
O=C(c1cccnn1)N1C[C@@H](COCC2CC2)[C@H](c2ccncc2)C1	i	1	·
O=C(Nc1ccc(Cl)cc1C(F)(F)F)N1CCC(n2cnnc2C2CC2)C1 (stereo not drawn)	i	6	·
Cc1ccc2c(Cl)cc(Cl)c(OCC(=O)NC(=O)NC(C)C)c2n1	i	·	·
COCCOc1ncccc1-c1noc([C@@H]2CCCN2Cc2ccc(S(C)(=O)=O)cc2)n1	i	6	·
CCOc1cc(/C=C2\NC(=O)NC2=O)ccc1OCc1ccc(Br)cc1	i	·	·
CCc1oc2ccccc2c1C(=O)c1cc(I)c(O)c(I)c1	·	-56*	3.5µM*
Cc1nc2scc(CC(=O)NCCC(C)C)n2c(=O)c1-c1cc(C)n(-c2ccccc2F)n1	?	6	·
CN1CC[C@H]2CN(C(=O)CCCc3ccccc3)C[C@@]2(C(=O)O)C1	i	-7	·
CCC1Oc2ccc(NC(=O)COC)cc2CN(Cc2ccc(Cl)cc2)C1=O (stereo not drawn)	i	-7	·
CC(C)C(NC(=O)c1ccccc1F)C(=O)NN (stereo not drawn)	i	·	·
O=C(O)c1ccc(-c2c[nH]c3ncc(-c4ccccc4)cc23)cc1C1CCCC1	·	·	?
O=C(C1CCCN1[S+](=O)([O-])c1cccs1)N1CCC(N2CCCC2=O)CC1 (stereo not drawn)	·	-4	·
CC(C)NC(=O)c1ccnc(-c2ccccc2S(=O)(=O)NC(C)(C)C)c1	i	-2	·
COc1cc([N+](=O)[O-])ccc1NC(=O)c1nc2ccccc2n(C)c1=O	i	17	·
SMILES	KDM5B inh	IP6K1 inhibitor	IP6K1 inh cnf
Cc1ccccc1OCc1ccc(-c2nc(C#N)c(N3CCN(c4ccccc4)CC3)o2)o1	?	1	·
COc1ccc(CCCc2nnc(SCC(=O)Nc3cccc(C)c3)o2)cc1	?	-33*	-13%
OCC1(CCCc2ccccc2)CCN(Cc2cccn2-c2nccs2)CC1	i	0	·
Cc1ccc(C(=O)N2CCC3(CC2)CC(N(Cc2ccc(F)cc2)C2CC2)CCO3)cn1 (stereo not drawn)	i	-26*	4%
Cc1cn2nc(C(=O)NCc3cccc(Cl)c3)cc2c(=O)[nH]1	i	-4	·
Oc1ccc(Nc2nc(-c3ccc(Cl)cc3)cs2)cc1	·	-32*	?
O=C(c1ccc2cc[nH]c2c1)N1CCN(C(=O)c2nnn3c2COC(c2ccc(Cl)cc2)C3)CC1 (stereo not drawn)	?	-28*	-9%
CC(=O)NC(C)C(=O)N1CCCC1C(=O)N1CCCC1C(=O)NC(C)C(=O)NC1C(=O)NC(CC(C)C)C(=O)NC2CCCCNC(=O)CCC(C(=O)NC(Cc3ccc(O)cc3)C(=O)O)NC(=O)C3CCC(=O)OCC(NC(=O)C4CCCN4C(=O)C(Cc4c[nH]c5ccccc45)NC2=O)C(=O)NC(CC(=O)OC1C)C(=O)NC(Cc1c[nH]c2ccccc12)C(=O)N3 (stereo not drawn)	i	·	·
O=C(C1CCCN(C2CCN(c3ncnc4sccc34)CC2)C1)N1CCCC1 (stereo not drawn)	?	-28*	-13%
CCCCCCCCn1cc(CN(CC)CC)c2cc(-c3cnc(N)nc3)ccc21	·	-35*	?
O=C(NCC1(c2ccccc2)CC1)c1ccc(S(=O)(=O)N2CCOCC2)cc1	i	·	·
COc1ccccc1CN1CCCn2nc(C)c(-c3cnccc3C)c21	?	23	·
CS(=O)(=O)c1ncc(N(Cc2ccco2)Cc2ccco2)c(C(=O)Nc2ccccc2Br)n1	i	-20	·
c1ccc(Oc2cc3c(cn2)NCCN(Cc2ccsc2)C3)cc1	?	-29*	-4%
O=C1CCC(C(=O)NC(CCn2cncn2)c2ccccc2)=NN1 (stereo not drawn)	i	1	·
Cc1nncn1C1CCN(S(=O)(=O)c2ccc(F)c(F)c2)CC1	i	-10	·
O=C1c2ccccc2-[n+]2ccc3c([nH]c4ccccc43)c21	·	·	-24%
OC1CC(c2cc(NCCSC3CCCCC3)ncn2)C1 (stereo not drawn)	i	5	·
